Laboratory results taken from ChEMBL document CHEMBL2218924, “A broad activity screen in support of a chemogenomic map for kinase signalling research and drug discovery” (Biochem J, 2013).

Columns and labels:
[1] = molecular target: T1, Serine/threonine-protein kinase 3 (Homo sapiens) (UniProt Q13188); conditions: at 1 µM
T1 sequence (whole entry): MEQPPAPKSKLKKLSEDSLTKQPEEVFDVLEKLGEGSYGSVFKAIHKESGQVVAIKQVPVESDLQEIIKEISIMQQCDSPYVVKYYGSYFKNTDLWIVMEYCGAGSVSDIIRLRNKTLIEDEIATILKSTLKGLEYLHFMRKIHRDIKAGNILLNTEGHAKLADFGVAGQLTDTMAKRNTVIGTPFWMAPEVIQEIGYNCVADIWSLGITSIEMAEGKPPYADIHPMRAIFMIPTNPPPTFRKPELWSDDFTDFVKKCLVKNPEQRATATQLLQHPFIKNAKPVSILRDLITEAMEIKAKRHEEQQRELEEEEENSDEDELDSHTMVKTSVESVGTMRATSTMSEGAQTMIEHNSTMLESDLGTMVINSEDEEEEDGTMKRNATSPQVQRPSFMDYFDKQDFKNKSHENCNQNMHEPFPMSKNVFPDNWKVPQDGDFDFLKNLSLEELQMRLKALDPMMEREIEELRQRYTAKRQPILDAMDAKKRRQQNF

[2] = molecular target: T1, Serine/threonine-protein kinase 3 (Homo sapiens); conditions: at 10 µM
[3] = molecular target: Serine/threonine-protein kinase 24 (Homo sapiens) (UniProt Q9Y6E0); conditions: at 1 µM
Chain of Serine/threonine-protein kinase 24 (Homo sapiens) (Q9Y6E0 whole entry, looked up): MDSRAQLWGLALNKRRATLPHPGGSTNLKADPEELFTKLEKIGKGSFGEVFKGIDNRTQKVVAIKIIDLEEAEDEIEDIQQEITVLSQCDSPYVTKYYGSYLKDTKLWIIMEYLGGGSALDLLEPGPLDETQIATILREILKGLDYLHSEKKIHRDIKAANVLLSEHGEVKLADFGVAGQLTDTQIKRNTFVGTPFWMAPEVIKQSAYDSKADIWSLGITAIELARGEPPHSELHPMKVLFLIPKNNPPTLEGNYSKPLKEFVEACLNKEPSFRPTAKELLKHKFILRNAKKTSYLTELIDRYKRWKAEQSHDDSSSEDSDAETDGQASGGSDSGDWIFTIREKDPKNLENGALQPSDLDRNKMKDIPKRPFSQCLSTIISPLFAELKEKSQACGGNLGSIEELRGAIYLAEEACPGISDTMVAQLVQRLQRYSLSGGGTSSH

[4] = molecular target: Serine/threonine-protein kinase 24 (Homo sapiens) (UniProt Q9Y6E0); conditions: at 10 µM
[5] = molecular target: T2, Tyrosine-protein kinase Mer (Homo sapiens) (UniProt Q12866); conditions: at 1 µM
T2 sequence (whole entry): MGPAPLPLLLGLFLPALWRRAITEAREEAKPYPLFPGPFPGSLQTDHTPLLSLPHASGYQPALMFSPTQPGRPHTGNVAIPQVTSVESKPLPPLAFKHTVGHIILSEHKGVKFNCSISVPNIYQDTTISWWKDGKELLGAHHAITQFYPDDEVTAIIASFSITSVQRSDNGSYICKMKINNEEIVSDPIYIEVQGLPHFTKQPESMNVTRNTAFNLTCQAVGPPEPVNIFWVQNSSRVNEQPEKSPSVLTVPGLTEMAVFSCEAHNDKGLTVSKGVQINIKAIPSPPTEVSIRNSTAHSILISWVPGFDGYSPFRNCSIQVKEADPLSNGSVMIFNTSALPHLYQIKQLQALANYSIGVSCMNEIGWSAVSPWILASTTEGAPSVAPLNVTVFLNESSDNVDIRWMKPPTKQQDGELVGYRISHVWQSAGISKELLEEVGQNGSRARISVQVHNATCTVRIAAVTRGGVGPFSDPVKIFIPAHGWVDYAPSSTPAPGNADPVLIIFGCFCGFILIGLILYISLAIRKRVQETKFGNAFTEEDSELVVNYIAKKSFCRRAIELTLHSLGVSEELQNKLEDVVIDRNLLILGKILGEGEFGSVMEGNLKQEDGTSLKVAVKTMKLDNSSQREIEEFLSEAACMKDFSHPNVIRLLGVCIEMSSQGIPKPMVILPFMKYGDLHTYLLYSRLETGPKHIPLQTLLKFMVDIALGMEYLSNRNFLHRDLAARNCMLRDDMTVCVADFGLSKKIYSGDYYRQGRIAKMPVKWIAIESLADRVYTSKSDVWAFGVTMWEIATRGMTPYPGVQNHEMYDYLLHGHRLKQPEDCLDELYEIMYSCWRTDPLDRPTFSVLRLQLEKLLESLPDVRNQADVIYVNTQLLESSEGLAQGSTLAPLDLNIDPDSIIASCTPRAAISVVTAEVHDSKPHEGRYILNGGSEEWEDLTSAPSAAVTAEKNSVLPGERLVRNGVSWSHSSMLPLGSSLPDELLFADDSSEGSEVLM

[6] = molecular target: T2, Tyrosine-protein kinase Mer (Homo sapiens); conditions: at 10 µM
[7] = molecular target: MAP kinase-interacting serine/threonine-protein kinase 2 (Homo sapiens) (UniProt Q9HBH9); conditions: at 1 µM
Chain of MAP kinase-interacting serine/threonine-protein kinase 2 (Homo sapiens) (Q9HBH9 whole entry, looked up): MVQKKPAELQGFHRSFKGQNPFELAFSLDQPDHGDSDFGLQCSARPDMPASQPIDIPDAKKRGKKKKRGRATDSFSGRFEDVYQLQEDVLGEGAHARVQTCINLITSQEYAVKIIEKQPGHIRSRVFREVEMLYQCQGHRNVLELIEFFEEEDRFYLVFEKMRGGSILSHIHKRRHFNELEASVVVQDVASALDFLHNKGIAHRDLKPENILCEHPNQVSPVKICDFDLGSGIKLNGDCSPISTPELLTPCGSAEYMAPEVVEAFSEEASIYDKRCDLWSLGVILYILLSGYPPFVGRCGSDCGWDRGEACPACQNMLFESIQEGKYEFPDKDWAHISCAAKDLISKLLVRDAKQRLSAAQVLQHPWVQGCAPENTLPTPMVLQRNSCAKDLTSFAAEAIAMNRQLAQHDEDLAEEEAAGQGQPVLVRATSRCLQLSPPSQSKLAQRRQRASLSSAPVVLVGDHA

[8] = molecular target: MAP kinase-interacting serine/threonine-protein kinase 2 (Homo sapiens) (UniProt Q9HBH9); conditions: at 10 µM
[9] = molecular target: T3, Muscle, skeletal receptor tyrosine-protein kinase (Homo sapiens) (UniProt O15146); conditions: at 1 µM
T3 sequence (whole entry): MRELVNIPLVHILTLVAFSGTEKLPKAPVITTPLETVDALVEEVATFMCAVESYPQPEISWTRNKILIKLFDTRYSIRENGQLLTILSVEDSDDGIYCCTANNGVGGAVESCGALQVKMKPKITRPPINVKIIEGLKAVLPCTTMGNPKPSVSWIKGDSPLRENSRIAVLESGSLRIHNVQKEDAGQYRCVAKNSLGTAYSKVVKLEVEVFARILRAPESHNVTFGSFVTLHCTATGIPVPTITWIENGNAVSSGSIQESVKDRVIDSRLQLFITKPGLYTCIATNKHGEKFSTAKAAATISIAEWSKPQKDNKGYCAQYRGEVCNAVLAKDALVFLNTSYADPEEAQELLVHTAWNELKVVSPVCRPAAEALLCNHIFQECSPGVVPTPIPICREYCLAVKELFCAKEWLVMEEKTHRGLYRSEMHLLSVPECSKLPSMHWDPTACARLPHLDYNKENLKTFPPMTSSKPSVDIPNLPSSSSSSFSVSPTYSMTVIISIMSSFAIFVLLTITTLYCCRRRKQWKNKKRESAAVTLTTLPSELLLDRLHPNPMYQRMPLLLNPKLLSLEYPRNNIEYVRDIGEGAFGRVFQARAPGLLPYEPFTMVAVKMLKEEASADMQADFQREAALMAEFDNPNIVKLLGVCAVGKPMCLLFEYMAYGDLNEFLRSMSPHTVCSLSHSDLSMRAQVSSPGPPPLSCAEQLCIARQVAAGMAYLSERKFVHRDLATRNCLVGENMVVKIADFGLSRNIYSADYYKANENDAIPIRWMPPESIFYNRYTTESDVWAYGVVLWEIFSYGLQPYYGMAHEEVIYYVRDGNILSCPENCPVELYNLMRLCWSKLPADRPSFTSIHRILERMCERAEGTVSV

[10] = molecular target: T3, Muscle, skeletal receptor tyrosine-protein kinase (Homo sapiens); conditions: at 10 µM
[11] = molecular target: T4, Serine/threonine-protein kinase Nek2 (Homo sapiens) (UniProt P51955); conditions: at 1 µM
T4 sequence (whole entry): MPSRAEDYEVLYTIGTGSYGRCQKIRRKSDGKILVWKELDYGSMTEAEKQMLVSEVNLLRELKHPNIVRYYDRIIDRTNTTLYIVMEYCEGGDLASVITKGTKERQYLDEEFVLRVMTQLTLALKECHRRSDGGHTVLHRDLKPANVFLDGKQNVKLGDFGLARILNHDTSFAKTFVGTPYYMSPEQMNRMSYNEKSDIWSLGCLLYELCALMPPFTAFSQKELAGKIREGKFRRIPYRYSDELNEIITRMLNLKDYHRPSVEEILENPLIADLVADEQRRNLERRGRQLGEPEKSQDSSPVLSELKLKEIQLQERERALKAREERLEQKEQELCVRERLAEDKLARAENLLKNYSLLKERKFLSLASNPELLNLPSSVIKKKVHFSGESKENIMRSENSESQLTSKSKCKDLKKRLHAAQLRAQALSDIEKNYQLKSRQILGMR

[12] = molecular target: T4, Serine/threonine-protein kinase Nek2 (Homo sapiens); conditions: at 10 µM
[13] = molecular target: T5, Serine/threonine-protein kinase Nek3 (Homo sapiens) (UniProt P51956); conditions: at 1 µM
T5 sequence (whole entry): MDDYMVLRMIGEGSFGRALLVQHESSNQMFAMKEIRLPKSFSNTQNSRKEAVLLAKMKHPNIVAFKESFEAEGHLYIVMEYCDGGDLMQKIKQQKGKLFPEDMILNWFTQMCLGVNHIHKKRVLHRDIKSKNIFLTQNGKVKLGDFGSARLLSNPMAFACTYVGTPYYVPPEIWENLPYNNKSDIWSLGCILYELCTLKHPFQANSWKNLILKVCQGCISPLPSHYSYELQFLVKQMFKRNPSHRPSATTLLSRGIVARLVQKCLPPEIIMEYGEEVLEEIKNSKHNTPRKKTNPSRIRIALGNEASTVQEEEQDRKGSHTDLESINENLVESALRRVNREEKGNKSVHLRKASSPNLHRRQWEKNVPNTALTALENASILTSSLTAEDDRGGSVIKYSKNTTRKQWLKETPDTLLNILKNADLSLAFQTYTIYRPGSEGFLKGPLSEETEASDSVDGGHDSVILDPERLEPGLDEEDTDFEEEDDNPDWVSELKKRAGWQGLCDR

[14] = molecular target: T5, Serine/threonine-protein kinase Nek3 (Homo sapiens); conditions: at 10 µM
[15] = molecular target: Serine/threonine-protein kinase tousled-like 2 (Homo sapiens) (UniProt Q86UE8); conditions: at 1 µM
Chain of Serine/threonine-protein kinase tousled-like 2 (Homo sapiens) (Q86UE8 whole entry, looked up): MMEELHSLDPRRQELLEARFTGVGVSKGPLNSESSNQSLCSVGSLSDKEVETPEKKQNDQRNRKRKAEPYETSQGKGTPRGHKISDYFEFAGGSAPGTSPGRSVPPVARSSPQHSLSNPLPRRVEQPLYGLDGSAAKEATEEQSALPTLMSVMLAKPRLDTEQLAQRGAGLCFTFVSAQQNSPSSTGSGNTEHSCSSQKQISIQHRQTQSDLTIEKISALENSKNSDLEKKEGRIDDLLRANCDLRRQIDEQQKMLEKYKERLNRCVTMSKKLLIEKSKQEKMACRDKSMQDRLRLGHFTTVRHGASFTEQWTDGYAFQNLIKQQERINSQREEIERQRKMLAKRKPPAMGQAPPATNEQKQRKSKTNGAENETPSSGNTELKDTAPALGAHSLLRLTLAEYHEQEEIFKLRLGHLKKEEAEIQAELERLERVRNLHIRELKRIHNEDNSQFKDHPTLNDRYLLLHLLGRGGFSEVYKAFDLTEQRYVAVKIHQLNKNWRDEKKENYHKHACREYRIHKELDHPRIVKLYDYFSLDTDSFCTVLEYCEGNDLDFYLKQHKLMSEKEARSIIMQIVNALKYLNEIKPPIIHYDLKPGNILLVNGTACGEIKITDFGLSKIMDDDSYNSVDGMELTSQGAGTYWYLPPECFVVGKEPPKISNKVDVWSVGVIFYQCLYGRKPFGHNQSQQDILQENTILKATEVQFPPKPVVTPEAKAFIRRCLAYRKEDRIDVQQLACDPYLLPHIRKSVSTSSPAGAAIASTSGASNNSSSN

[16] = molecular target: Serine/threonine-protein kinase tousled-like 2 (Homo sapiens) (UniProt Q86UE8); conditions: at 10 µM
[17] = molecular target: Hepatocyte growth factor receptor (Homo sapiens) (UniProt P08581); conditions: at 1 µM
Chain of Hepatocyte growth factor receptor (Homo sapiens) (P08581 whole entry): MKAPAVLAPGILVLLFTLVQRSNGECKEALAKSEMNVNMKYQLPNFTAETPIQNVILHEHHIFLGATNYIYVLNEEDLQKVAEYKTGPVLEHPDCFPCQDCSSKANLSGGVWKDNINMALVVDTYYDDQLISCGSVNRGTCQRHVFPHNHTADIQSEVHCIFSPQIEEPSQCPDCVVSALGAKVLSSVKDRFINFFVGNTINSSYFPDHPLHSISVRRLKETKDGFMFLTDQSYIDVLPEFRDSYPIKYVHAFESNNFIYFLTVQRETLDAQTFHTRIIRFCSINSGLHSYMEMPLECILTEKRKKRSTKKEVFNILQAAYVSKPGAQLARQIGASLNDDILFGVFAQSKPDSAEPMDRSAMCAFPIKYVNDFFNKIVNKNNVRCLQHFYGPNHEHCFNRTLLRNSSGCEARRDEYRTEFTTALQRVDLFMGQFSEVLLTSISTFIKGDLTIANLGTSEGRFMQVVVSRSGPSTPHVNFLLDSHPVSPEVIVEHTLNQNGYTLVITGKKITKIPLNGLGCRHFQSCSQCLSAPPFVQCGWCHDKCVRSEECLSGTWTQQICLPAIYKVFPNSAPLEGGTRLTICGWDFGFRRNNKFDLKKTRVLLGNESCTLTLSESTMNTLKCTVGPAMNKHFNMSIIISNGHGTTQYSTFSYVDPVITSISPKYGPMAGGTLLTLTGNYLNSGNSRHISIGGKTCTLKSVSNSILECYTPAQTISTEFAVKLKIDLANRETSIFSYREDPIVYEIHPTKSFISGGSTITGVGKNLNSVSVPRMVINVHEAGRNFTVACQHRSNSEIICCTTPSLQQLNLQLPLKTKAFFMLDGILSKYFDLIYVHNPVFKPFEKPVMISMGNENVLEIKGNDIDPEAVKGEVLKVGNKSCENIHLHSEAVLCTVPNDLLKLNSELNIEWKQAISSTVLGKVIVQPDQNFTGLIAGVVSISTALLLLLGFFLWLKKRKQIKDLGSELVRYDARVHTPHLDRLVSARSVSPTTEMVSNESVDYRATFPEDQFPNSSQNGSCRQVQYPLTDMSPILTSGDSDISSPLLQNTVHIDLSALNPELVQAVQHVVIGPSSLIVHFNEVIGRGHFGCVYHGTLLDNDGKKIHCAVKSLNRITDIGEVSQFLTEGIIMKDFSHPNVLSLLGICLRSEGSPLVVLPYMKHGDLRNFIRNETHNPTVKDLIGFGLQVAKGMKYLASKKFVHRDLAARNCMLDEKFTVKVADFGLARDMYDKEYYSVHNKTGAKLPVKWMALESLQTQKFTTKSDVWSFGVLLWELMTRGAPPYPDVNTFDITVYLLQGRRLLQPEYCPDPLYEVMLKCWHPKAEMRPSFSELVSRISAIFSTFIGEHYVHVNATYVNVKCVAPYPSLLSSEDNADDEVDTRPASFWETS

[18] = molecular target: Hepatocyte growth factor receptor (Homo sapiens) (UniProt P08581); conditions: at 10 µM
[19] = molecular target: T6, Serine/threonine-protein kinase Nek11 (Homo sapiens) (UniProt Q8NG66); conditions: at 1 µM
T6 sequence (whole entry): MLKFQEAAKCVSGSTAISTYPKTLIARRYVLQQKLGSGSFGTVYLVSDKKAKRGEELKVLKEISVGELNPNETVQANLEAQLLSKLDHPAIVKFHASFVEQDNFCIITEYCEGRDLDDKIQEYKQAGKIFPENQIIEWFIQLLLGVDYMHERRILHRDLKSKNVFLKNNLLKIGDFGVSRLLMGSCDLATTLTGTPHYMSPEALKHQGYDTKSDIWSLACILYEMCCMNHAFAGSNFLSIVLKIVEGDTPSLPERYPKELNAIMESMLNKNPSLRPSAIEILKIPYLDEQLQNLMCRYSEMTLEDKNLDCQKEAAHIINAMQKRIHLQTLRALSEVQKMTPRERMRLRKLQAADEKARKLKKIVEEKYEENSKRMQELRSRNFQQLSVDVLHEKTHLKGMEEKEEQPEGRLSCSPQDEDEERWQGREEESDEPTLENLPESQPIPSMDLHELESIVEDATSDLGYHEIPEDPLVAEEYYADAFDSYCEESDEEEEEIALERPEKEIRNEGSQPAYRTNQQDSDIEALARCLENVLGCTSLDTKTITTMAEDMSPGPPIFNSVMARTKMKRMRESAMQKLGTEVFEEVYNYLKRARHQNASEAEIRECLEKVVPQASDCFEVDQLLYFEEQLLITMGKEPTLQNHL

[20] = molecular target: T6, Serine/threonine-protein kinase Nek11 (Homo sapiens); conditions: at 10 µM

Structure (SMILES) | residual activity [1] [%] | residual activity [2] [%] | residual activity [3] [%] | residual activity [4] [%] | residual activity [5] [%] | residual activity [6] [%] | residual activity [7] [%] | residual activity [8] [%] | residual activity [9] [%] | residual activity [10] [%] | residual activity [11] [%] | residual activity [12] [%] | residual activity [13] [%] | residual activity [14] [%] | residual activity [15] [%] | residual activity [16] [%] | residual activity [17] [%] | residual activity [18] [%] | residual activity [19] [%] | residual activity [20] [%]
O=C1Cc2c([nH]c3ccc(Br)cc23)-c2ccccc2N1 | 87 | 28 | 65 | 40 | 78 | 28 | 90 | 39 | 42 | 3 | 95 | 80 | 81 | 72 | 89 | 78 |  |  |  | 
Nc1nc(Nc2ccc(S(N)(=O)=O)cc2)nn1C(=O)c1c(F)cccc1F | 34 | 4 | 61 | 6 |  | 1 | 95 | 66 |  | 20 | 96 | 70 |  | 71 | 68 | 17 | 45 | 10 | 56 | 
Nc1ncnc2c1c(-c1ccc(Oc3ccccc3)cc1)cn2C1CCCC1 | 91 | 11 | 56 | 52 | 102 | 52 | 75 | 24 | 83 | 37 | 77 | 69 | 105 | 55 | 92 | 82 | 72 | 34 | 102 | 
O=c1cc(N2CCNCC2)oc2c(-c3ccccc3)cccc12 | 95 | 104 | 59 | 55 |  | 87 |  |  | 92 | 78 | 84 | 92 | 101 | 76 |  | 91 |  |  | 104 | 105
O=C1NC(=O)C(c2c[nH]c3ccccc23)=C1c1c[nH]c2ccccc12 | 64 | 9 | 21 | 2 |  | 33 |  |  |  | 60 |  |  |  |  | 51 | 9 |  | 43 | 63 | 59
CCCC(=O)Oc1ccc2[nH]c(C(=O)c3cc4ccccc4[nH]3)cc2c1 | 105 | 71 | 67 | 68 |  | 81 | 99 | 100 | 95 | 76 | 71 | 103 | 98 | 79 | 100 | 90 |  | 127 | 75 | 89
Nc1n[nH]c2nc3ccccc3nc12 | 117 | 95 | 81 | 70 | 95 | 73 |  |  | 76 | 87 | 115 | 81 | 80 | 83 | 91 | 81 | 92 | 100 | 70 | 80
O=C(c1cc2cc(O)ccc2[nH]1)c1cc2cc(O)ccc2[nH]1 | 56 | 18 | 48 | 9 | 47 | 7 | 33 | 8 | 43 | 4 | 77 | 73 | 111 | 72 | 81 | 32 | 74 | 29 | 54 | 38
O=C1Nc2ccc(Cl)cc2/C1=C/c1cc(Cl)c(O)c(Cl)c1 | 49 | 2 | 56 | 50 | 92 | 58 | 90 | 61 | 81 | 23 | 88 | 89 | 115 | 84 |  | 87 | 87 | 79 | 52 | 65
CC(C)(C)c1nc2c3ccc(F)cc3c3c(=O)[nH]ccc3c2[nH]1 | 14 | 4 | 41 | 37 | 29 | 42 | 66 | 65 |  |  |  | 102 |  |  |  |  |  |  | 98 | 55
N#Cc1c(NC(=O)c2cccc3ccccc23)sc2c1CCCC2 | 95 | 91 | 99 | 84 | 94 |  |  |  | 96 | 78 |  |  | 76 |  | 100 | 96 |  |  | 82 | 72
Cn1sc(=O)n(Cc2ccccc2)c1=O | 98 | 97 | 71 | 70 | 96 | 98 | 97 | 89 | 73 | 86 | 95 | 87 | 83 | 97 | 84 | 80 | 141 | 95 | 43 | 62
CCOC(=O)c1c(C)[nH]c(/C=C2\C(=O)Nc3ccccc32)c1C | 85 | 72 | 97 | 88 | 16 | 3 |  |  |  |  |  |  |  |  |  | 98 |  |  | 97 | 98
